# For some assays here: Entries with a potency or affinity are not part of this list.
# Columns and labels:
# Parameters in all cases: scale not given: direction of the effect not stated beside the values
# [1] = molecular target: Protein translocase subunit SecA (Escherichia coli (strain K12)) (UniProt P10408); experiment: Assay to Identify E. coli SecA ATPase Inhibitors; type: functional; conditions: 30 µM
# [2] = molecular target: T1, Ubiquitin-activating enzyme e1, putative (Leishmania donovani (strain BPK282A1)) (UniProt E9BSI1); experiment: Leishmania donovani Ubiquitin Activating Enzyme (LdE1); type: functional; conditions: 30 µM
# T1 sequence (whole entry): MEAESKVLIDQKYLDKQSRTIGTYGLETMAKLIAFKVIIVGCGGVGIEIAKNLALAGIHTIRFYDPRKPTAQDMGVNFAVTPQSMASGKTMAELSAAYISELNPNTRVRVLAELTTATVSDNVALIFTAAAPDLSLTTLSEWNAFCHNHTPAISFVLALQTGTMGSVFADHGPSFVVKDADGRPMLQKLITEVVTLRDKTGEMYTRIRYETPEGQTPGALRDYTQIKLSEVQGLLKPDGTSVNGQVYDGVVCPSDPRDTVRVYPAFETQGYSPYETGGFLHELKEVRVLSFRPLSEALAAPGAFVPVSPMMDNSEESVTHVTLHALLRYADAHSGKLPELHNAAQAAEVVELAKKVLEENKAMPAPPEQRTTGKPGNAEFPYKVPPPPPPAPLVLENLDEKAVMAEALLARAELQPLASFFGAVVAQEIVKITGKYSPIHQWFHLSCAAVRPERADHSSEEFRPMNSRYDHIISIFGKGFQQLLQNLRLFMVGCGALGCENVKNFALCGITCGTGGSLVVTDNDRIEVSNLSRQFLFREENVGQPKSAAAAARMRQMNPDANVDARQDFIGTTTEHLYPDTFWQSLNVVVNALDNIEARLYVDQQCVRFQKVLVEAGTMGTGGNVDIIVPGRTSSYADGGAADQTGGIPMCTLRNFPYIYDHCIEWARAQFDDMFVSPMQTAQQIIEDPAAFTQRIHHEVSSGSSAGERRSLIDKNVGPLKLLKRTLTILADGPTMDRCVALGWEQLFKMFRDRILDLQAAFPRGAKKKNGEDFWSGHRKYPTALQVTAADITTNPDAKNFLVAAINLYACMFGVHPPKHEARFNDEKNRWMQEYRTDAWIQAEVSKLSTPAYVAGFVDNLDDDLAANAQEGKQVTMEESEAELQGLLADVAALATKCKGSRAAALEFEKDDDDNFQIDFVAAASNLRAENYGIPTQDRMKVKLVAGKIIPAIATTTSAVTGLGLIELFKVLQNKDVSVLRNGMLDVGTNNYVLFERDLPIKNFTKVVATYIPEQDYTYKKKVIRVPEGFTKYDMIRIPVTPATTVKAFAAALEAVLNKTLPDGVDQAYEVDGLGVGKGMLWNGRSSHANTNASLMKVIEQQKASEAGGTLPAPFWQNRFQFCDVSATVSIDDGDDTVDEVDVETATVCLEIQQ
# [3] = molecular target: AMP-activated protein kinase, AMPK (Homo sapiens) (UniProt P54646+O43741+P54619+Q9UGJ0+Q9Y478+Q13131+Q9UGI9); experiment: AMP-dependent Kinase enzyme assay. An in vitro enzyme assay that detects ADP turnover that is directly proportional to AMPK activity. This uses naive AMPK that is activated during the assay with MK-8722; type: functional; conditions: 30 µM
# [4] = molecular target: Sialic acid-binding Ig-like lectin 9 (Homo sapiens) (UniProt Q9Y336); experiment: Hs-Siglec9 ALPHAscreen SOP 20170721; conditions: 10 µM
# Sialic acid-binding Ig-like lectin 9 (Homo sapiens), sequence (Q9Y336 whole entry): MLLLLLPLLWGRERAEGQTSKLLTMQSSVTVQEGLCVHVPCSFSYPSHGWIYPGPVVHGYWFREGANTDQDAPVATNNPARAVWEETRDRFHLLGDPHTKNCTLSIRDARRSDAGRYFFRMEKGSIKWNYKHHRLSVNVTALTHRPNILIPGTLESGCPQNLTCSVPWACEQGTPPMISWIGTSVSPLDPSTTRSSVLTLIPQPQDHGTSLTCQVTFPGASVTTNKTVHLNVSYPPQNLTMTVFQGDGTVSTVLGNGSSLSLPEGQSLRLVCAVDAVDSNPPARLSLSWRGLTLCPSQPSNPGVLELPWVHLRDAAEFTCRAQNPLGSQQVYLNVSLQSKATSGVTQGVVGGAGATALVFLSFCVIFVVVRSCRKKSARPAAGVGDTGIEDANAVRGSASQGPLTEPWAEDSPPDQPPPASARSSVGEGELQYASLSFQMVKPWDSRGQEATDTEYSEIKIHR
# Trypanosoma cruzi = experiment: Trypanosoma cruzi phosphomannomutase and mannose-1-phosphate guanylyltransferase assay; type: functional; conditions: 10 µM
# [5] = molecular target: T2, Arginase-2, mitochondrial (Homo sapiens) (UniProt P78540); experiment: in vitro enzyme assay to detect the production of urea directly proportional to the activity of Arginase II; type: functional; conditions: 33.3 µM; also: in the data most compounds retested in dose-response had high values
# T2 sequence (whole entry): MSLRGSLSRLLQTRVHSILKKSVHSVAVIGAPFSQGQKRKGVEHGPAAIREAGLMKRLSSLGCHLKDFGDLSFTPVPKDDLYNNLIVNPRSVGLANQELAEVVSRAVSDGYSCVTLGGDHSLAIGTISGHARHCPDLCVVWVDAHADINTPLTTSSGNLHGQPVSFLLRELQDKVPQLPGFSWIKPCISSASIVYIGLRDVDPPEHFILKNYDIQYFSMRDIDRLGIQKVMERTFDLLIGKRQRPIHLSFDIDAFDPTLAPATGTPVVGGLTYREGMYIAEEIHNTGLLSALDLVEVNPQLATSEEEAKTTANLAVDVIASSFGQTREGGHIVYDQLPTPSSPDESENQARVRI
# [6] = molecular target: T3, Proteasome subunit beta (Trypanosoma cruzi) (UniProt O96673); experiment: Trypanosoma cruzi proteasome chymotrypsin-like activity (TcProtChymo) assay.; also: in the data most compounds retested in dose-response had high values; type: functional; conditions: 9.37 µM
# T3 sequence (whole entry): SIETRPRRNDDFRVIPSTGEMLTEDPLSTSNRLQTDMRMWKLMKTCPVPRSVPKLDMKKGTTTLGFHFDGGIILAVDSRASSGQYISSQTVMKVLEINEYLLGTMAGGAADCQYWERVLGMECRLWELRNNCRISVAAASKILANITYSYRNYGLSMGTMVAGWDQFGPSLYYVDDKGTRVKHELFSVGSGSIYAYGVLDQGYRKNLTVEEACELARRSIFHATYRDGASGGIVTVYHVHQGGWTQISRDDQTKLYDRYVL
# Homo sapiens = organism: Homo sapiens; experiment: To identify inhibition of the IFN signalling (Jak-Stat) pathway via expression of an eGFP reporter gene under the control of an IFN-stimulated response element (ISRE) containing MxA promoter.; type: functional; conditions: 30 µM
# [7] = molecular target: T4, Tyrosyl-tRNA synthetase, putative (Trypanosoma cruzi (strain CL Brener)) (UniProt Q4DSP6); experiment: Trypanosoma cruzi tyrosyl tRNA synthetase (TcYRS) _High Tyrosine SOP; type: functional; conditions: 30 µM; also: in the data most compounds retested in dose-response had high values
# T4 sequence (whole entry): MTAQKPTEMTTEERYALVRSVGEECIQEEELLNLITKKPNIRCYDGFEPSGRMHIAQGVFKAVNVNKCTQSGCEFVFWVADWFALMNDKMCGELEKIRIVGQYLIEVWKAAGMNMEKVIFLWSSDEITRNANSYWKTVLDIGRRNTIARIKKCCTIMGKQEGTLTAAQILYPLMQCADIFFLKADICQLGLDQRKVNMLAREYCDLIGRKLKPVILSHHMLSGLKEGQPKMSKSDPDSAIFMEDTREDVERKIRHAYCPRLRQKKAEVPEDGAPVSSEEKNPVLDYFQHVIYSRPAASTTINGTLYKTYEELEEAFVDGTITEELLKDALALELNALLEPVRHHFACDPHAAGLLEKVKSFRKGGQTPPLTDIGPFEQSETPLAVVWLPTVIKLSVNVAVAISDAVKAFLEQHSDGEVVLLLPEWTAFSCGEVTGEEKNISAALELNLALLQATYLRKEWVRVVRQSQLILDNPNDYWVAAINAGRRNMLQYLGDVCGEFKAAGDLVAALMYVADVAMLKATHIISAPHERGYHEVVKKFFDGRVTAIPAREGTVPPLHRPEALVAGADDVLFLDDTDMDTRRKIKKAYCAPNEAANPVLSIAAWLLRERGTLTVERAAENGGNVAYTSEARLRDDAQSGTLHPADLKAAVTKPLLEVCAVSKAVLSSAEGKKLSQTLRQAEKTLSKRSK
# [8] = molecular target: T4, Tyrosyl-tRNA synthetase, putative (Trypanosoma cruzi (strain CL Brener)); experiment: Trypanosoma cruzi tyrosyl tRNA synthetase (TcYRS) SOP; type: functional; conditions: 30 µM
# [9] = molecular target: Chromo domain-containing protein 1 (Saccharomyces cerevisiae (strain ATCC 204508 / S288c) (Baker's yeast)) (UniProt P32657); experiment: ScCHD-1 Enzyme Inhibition Assay; type: functional; conditions: 30 µM; also: in the data most compounds retested in dose-response had high values
# Chromo domain-containing protein 1 (Saccharomyces cerevisiae (strain ATCC 204508 / S288c) (Baker's yeast)), sequence (P32657 whole entry, the tested form may be a part): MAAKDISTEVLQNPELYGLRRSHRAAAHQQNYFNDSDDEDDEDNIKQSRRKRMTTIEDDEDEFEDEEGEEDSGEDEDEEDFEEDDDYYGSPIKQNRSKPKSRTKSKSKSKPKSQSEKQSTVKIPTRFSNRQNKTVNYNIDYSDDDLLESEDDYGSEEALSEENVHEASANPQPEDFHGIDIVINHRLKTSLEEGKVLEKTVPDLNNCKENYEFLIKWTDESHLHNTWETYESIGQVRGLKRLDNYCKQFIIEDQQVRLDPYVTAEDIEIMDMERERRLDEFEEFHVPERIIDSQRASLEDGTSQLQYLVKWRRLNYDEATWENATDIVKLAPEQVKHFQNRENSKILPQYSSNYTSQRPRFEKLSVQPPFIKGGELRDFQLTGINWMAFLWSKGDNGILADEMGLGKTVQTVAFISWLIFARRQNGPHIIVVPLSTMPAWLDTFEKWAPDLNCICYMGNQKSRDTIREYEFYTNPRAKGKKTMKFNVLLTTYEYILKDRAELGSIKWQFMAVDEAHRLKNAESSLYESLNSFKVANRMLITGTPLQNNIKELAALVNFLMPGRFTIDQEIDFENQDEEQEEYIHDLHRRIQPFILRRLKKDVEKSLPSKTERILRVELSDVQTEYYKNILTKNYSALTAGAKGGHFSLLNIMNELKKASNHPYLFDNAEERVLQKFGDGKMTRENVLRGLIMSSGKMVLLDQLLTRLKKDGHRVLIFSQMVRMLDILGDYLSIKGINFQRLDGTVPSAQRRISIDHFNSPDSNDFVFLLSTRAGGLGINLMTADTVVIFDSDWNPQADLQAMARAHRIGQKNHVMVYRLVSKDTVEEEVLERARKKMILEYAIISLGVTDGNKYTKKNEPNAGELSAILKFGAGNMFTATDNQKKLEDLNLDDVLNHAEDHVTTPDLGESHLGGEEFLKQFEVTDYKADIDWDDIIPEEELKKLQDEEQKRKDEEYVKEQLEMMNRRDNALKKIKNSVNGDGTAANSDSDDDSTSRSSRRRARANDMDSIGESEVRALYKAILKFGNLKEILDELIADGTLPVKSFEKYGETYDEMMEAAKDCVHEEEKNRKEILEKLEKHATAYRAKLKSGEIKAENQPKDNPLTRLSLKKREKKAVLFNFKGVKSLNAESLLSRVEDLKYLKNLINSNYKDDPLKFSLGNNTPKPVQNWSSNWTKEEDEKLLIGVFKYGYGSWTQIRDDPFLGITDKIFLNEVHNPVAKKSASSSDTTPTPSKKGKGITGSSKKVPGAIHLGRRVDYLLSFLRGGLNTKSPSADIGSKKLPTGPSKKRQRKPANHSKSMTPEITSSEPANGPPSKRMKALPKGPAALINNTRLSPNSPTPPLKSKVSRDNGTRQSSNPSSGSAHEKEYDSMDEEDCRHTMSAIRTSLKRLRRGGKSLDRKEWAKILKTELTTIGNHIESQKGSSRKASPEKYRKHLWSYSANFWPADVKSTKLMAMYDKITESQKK
# Protein translocase subunit SecA (Escherichia coli (strain K12)), sequence (P10408 whole entry): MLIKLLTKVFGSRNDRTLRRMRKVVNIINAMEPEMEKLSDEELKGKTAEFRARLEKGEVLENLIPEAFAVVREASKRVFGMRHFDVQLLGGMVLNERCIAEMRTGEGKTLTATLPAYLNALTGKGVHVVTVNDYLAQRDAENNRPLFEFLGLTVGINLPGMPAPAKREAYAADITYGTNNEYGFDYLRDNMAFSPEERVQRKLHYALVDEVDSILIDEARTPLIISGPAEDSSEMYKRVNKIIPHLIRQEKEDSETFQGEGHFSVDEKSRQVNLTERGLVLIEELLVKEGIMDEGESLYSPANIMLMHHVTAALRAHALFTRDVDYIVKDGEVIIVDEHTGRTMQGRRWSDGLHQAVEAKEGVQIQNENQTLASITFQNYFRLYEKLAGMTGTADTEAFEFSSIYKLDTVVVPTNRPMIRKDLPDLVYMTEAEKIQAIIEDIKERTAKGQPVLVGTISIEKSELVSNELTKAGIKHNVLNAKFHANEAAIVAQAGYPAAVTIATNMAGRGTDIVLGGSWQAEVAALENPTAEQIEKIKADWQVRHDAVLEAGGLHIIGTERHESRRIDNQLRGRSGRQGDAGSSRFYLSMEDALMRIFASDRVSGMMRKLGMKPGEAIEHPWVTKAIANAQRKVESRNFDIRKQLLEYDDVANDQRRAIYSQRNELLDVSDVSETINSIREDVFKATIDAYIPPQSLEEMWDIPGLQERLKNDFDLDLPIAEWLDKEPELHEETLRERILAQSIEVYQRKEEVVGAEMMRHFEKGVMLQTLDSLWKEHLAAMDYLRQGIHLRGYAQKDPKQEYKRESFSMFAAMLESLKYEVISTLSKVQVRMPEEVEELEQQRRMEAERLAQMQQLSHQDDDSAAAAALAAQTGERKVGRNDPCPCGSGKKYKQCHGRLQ
Structure (SMILES),Percent Effect [1] [%],Percent Effect [2] [%],Percent Effect [3] [%],Percent Effect [4] [%],Percent Effect (Trypanosoma cruzi) [%],Percent Effect [5] [%],Percent Effect [6] [%],Percent Effect (Homo sapiens) [%],Percent Effect [7] [%],Percent Effect [8] [%],Percent Effect [9] [%]
CC(C)(C)c1nnc(CN2CCOC(Cn3cccn3)C2)o1 (stereo not given),-3.67,15.2,-3.73,9.59,5.38,1.9,5.16,14.4,5.42,16.5,-5.63
Cc1c[nH]c(CN(C)C(=O)c2cccc(CCC(C)(C)O)c2)n1,-4.48,8,-4.37,15.8,5.16,20.3,18,-2.28,3.83,16.1,-3.88
O=C(NCCNc1ncccn1)C1CC(=O)N(CC(F)(F)F)C1 (stereo not given),-0.757,16.2,-5.02,-3.51,-7.26,-4.81,5.59,16.5,9.36,13.6,-6.16
Cc1nn(C)c(C)c1CNCc1ccnc(N2CCOCC2)c1,-6.06,1.27,2.39,-0.497,2.56,-0.645,-1.03,24,-1.04,-2.53,-31.5
CN(CC1CN(Cc2cn3ccsc3n2)CCO1)c1cccnn1 (stereo not given),-3.37,26,-3.91,-12.4,-7.54,1.47,23.5,15,4.76,21.2,-26.4
c1cnc(-c2nc(CN3CCC(c4ccn[nH]4)CC3)cs2)nc1,-1.4,13.5,-30.2,15,2.32,1.66,2.15,-0.446,7.92,23.2,-3.65
COc1ccc(CCC(=O)Nc2cccnc2N2CCCC2)cc1Br,-6.14,8.11,-7.1,0.341,-5.57,2.81,3.42,13.8,5.42,6.17,-2.84
COc1cccc(CN2CCN(c3ccc4nncn4n3)C(C)C2)c1 (stereo not given),-6.29,-20.8,-1.07,-4.72,-3,0.712,-1.86,85.3,6.8,-2.44,5.81
Cc1cc(C)n(-c2cncc(NCCNC(=O)C(C)C)n2)n1,-6.42,8.11,-5.29,-1.97,-3.03,0.248,10.4,-9.83,4.3,6.17,-5.51
CCS(=O)(=O)N1CCc2c(cccc2NC(=O)NCCOC)C1,-5.83,5.26,6.05,2.98,-0.0974,-2.37,7.77,8.27,4.25,13,-5.11
